Reference: PubChem BioAssay AID1159580 (chemical genetic matrix, 2015)
Several values for one entry are separate records, joined by “and”; a condition that tells them apart may be missing. Equal values may be shown once. Screen size: about 5,500 compounds; about 2,000 (36%) were called active. Roughly 18% stayed inconclusive and do not appear here. Cut-off read from the data, not from the text of the source: active = normalized growth mostly below about 0.91 (no sharp cut-off); inconclusive = no clear call, values can overlap the other calls; inactive = mostly above about 0.92. This is one part of the list.

Experiment: chemical genetic growth profiling, strain panel (AID 1159580);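 note: tested at 20 µM; growth read once vehicle control cultures reached saturation at 30 °C; 1 = growth at the plate median or of vehicle wells; lower values mean less growth of the strain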
Conditions: growth OD

Measured: normalized growth

CCN(CC)CCNC(=O)c1cc(S(C)(=O)=O)ccc1OC
inactive: S. cerevisiae deletion strains, locus YJR066W, strain TOR1, active compounds read low 0.947 | S. cerevisiae deletion strains, locus YJR075W, strain HOC1, active compounds read low 1.03 and 0.995 | S. cerevisiae deletion strains, locus YKL009W, strain mrt4, active compounds read low 1.02 | S. cerevisiae deletion strains, locus YKL068W, active compounds read low 1.01 | S. cerevisiae deletion strains, locus YKL085W, strain MDH1 (second series), active compounds read low 1.02 | S. cerevisiae deletion strains, locus YKL085W, strain MDH1, active compounds read low 1.02 | S. cerevisiae deletion strains, locus YKL160W, strain elf1, active compounds read low 0.944 | S. cerevisiae deletion strains, locus YKL190W, strain CNB1, active compounds read low 1.01 | S. cerevisiae deletion strains, locus YKR001C, strain vps1, active compounds read low 1.01 | S. cerevisiae deletion strains, locus YKR026C, strain gcn3, active compounds read low 0.979 | S. cerevisiae deletion strains, locus YKR091W, strain srl3, active compounds read low 0.962 | S. cerevisiae deletion strains, locus YLL001W, strain dnm1, active compounds read low 0.94 | S. cerevisiae deletion strains, locus YLL026W, active compounds read low 0.975 | S. cerevisiae deletion strains, locus YLL041C, strain sdh2, active compounds read low 0.972 | S. cerevisiae deletion strains, locus YLR027C, strain aat2, active compounds read low 0.963 | S. cerevisiae deletion strains, locus YLR039C, strain RIC1, active compounds read low 1.03 | S. cerevisiae deletion strains, locus YLR058C, strain SHM2, active compounds read low 1.01 | S. cerevisiae deletion strains, locus YLR102C, strain apc9, active compounds read low 1.01 | S. cerevisiae deletion strains, locus YLR113W, strain HOG1, active compounds read low 0.984 | S. cerevisiae deletion strains, locus YLR221C, strain rsa3, active compounds read low 0.948 | S. cerevisiae deletion strains, locus YLR258W, strain gsy2, active compounds read low 0.981 | S. cerevisiae deletion strains, locus YLR262C, strain YPT6 (second series), active compounds read low 0.976 | S. cerevisiae deletion strains, locus YLR262C, strain YPT6, active compounds read low 1.06 | S. cerevisiae deletion strains, locus YLR268W, strain sec22, active compounds read low 1.02 | S. cerevisiae deletion strains, locus YLR320W, strain mms22, active compounds read low 0.941 | S. cerevisiae deletion strains, locus YLR330W, strain CHS5, active compounds read low 1.01 | S. cerevisiae deletion strains, locus YLR342W, strain FKS1 (second series), active compounds read low 1.02 | S. cerevisiae deletion strains, locus YLR342W, strain FKS1, active compounds read low 0.963 | S. cerevisiae deletion strains, locus YLR357W, strain rsc2, active compounds read low 0.927 | S. cerevisiae deletion strains, locus YLR370C, strain arc18, active compounds read low 0.969 | S. cerevisiae deletion strains, locus YLR371W, strain rom2, active compounds read low 1.01 | S. cerevisiae deletion strains, locus YLR384C, strain iki3, active compounds read low 0.971 | S. cerevisiae deletion strains, locus YLR418C, strain cdc73, active compounds read low 1.04 | S. cerevisiae deletion strains, locus YML016C, strain PPZ1, active compounds read low 1.01 | S. cerevisiae deletion strains, locus YML032C, strain rad52, active compounds read low 1.01 | S. cerevisiae deletion strains, locus YML120C, strain ndi1, active compounds read low 0.944 | S. cerevisiae deletion strains, locus YML124C, strain tub3, active compounds read low 1.01 | S. cerevisiae deletion strains, locus YMR058W, strain fet3, active compounds read low 0.969 | S. cerevisiae deletion strains, locus YMR078C, strain ctf18, active compounds read low 1.01 | S. cerevisiae deletion strains, locus YMR125W, strain sto1, active compounds read low 0.963 | S. cerevisiae deletion strains, locus YMR129W, active compounds read low 0.974 | S. cerevisiae deletion strains, locus YMR205C, strain PFK2, active compounds read low 0.941 | S. cerevisiae deletion strains, locus YMR223W, strain ubp8, active compounds read low 1.03 | S. cerevisiae deletion strains, locus YMR231W, strain pep5, active compounds read low 0.973 | S. cerevisiae deletion strains, locus YMR263W, strain SAP30, active compounds read low 1 | S. cerevisiae deletion strains, locus YMR307W, strain GAS1, active compounds read low 1.06 and 0.987 | S. cerevisiae deletion strains, locus YNL067W, strain RPL9B, active compounds read low 1 | S. cerevisiae deletion strains, locus YNL071W, strain lat1, active compounds read low 0.975 | S. cerevisiae deletion strains, locus YNL128W, strain TEP1, active compounds read low 1.02 | S. cerevisiae deletion strains, locus YNL153C, strain GIM3, active compounds read low 1.02 | S. cerevisiae deletion strains, locus YNL175C, strain NOP13, active compounds read low 1.01 | S. cerevisiae deletion strains, locus YNL183C, strain NPR1, active compounds read low 0.921 | S. cerevisiae deletion strains, locus YNL197C, strain WHI3, active compounds read low 1.03 | S. cerevisiae deletion strains, locus YNL209W, strain ssb2, active compounds read low 0.972 | S. cerevisiae deletion strains, locus YNL224C, strain SQS1, active compounds read low 1 | S. cerevisiae deletion strains, locus YNL233W, strain BNI4, active compounds read low 1 | S. cerevisiae deletion strains, locus YNL248C, strain rpa49, active compounds read low 0.971 | S. cerevisiae deletion strains, locus YNL250W, strain rad50, active compounds read low 1.04 | S. cerevisiae deletion strains, locus YNL271C, strain bni1, active compounds read low 1 | S. cerevisiae deletion strains, locus YNL298W, strain CLA4, active compounds read low 1.01 | S. cerevisiae deletion strains, locus YNL307C, strain MCK1, active compounds read low 1.02 | S. cerevisiae deletion strains, locus YNL322C, strain KRE1 (second series), active compounds read low 0.956 | S. cerevisiae deletion strains, locus YNL322C, strain KRE1, active compounds read low 0.961 | S. cerevisiae deletion strains, locus YNR049C, strain mso1, active compounds read low 0.96 | S. cerevisiae deletion strains, locus YNR052C, strain pop2, active compounds read low 1.01 | S. cerevisiae deletion strains, locus YOL006C, strain TOP1, active compounds read low 1.01 | S. cerevisiae deletion strains, locus YOL012C, strain htz1 0.994 | S. cerevisiae deletion strains, locus YOL147C, strain pex11, active compounds read low 1.01 | S. cerevisiae deletion strains, locus YOR001W, strain rrp6, active compounds read low 0.968 | S. cerevisiae deletion strains, locus YOR061W, strain CKA2, active compounds read low 1.01 | S. cerevisiae deletion strains, locus YOR069W, strain VPS5, active compounds read low 1.01 | S. cerevisiae deletion strains, locus YOR070C, strain gyp1, active compounds read low 0.98 | S. cerevisiae deletion strains, locus YOR080W, strain dia2, active compounds read low 0.959 | S. cerevisiae deletion strains, locus YOR083W, strain WHI5 (second series), active compounds read low 1 | S. cerevisiae deletion strains, locus YOR083W, strain WHI5, active compounds read low 0.94 | S. cerevisiae deletion strains, locus YOR106W, strain vam3, active compounds read low 0.939 | S. cerevisiae deletion strains, locus YOR136W, strain idh2, active compounds read low 1.01 | S. cerevisiae deletion strains, locus YOR144C, strain elg1, active compounds read low 1.01 | S. cerevisiae deletion strains, locus YOR184W, strain ser1, active compounds read low 1.01 | S. cerevisiae deletion strains, locus YOR231W, strain MKK1, active compounds read low 0.978 | S. cerevisiae deletion strains, locus YOR265W, strain rbl2, active compounds read low 0.979 | S. cerevisiae deletion strains, locus YOR270C, strain vph1, active compounds read low 0.933 | S. cerevisiae deletion strains, locus YOR290C, strain snf2, active compounds read low 0.928 | S. cerevisiae deletion strains, locus YOR316C, strain cot1, active compounds read low 1.01 | S. cerevisiae deletion strains, locus YPL051W, strain arl3, active compounds read low 1 | S. cerevisiae deletion strains, locus YPL055C, strain LGE1, active compounds read low 0.983 and 0.98 | S. cerevisiae deletion strains, locus YPL078C, strain atp4, active compounds read low 0.962 | S. cerevisiae deletion strains, locus YPL106C, strain sse1, active compounds read low 0.931 | S. cerevisiae deletion strains, locus YPL240C, strain hsp82, active compounds read low 0.988 | S. cerevisiae deletion strains, locus YPL256C, strain CLN2, active compounds read low 0.981 | S. cerevisiae deletion strains, locus YPR119W, strain clb2, active compounds read low 1 | S. cerevisiae deletion strains, locus YPR141C, strain kar3, active compounds read low 1.01 | S. cerevisiae deletion strains, locus YPR163C, strain tif3, active compounds read low 1.01 | S. cerevisiae deletion strains, locus YPR167C, strain met16, active compounds read low 1.01 | S. cerevisiae deletion strains, strain wtn01, active compounds read low 1.01 | S. cerevisiae strains, strain wild type, active compounds read low 1.01
